Assay results reported in PubChem BioAssay (Tox21).
Results filed as inconclusive are left out. Entries that show only a call come without a potency. Activity calls are given as the source filed them. Unless noted, calls follow the shape of the full dose curve.

Tests used:
[1] = Nuclear factor erythroid 2-related factor 2/antioxidant responsive element (Nrf2/ARE) small molecule agonists: qHTS cell viability counter screen in human keratinocytes (AID 1919968; active = well fitted curve in the direction sought with a large enough effect in the repeat runs; an effect the other way counts as inactive or inconclusive; also: nearly all actives have a fitted effect of over 55% in size)
How it was run: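 KeratinoSens cells (HaCaT keratinocytes stably carrying an ARE-luciferase reporter) were seeded at 1,500 cells/well and rested 5 h at 37 C/5% CO2. They were then exposed to compounds in DMSO for 23 h. Viability was read by CellTiter-Fluor fluorescence after 1 h.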

[2] = Nuclear factor erythroid 2-related factor 2/antioxidant responsive element (Nrf2/ARE) small molecule agonists: luciferase reporter gene qHTS assay in human keratinocytes (AID 1919969); also: nearly all actives have a fitted effect of over 35% in size; also: potency is read from the fitted curve at half-maximal effect
[3] = molecular target: Gonadotropin-releasing hormone receptor (Homo sapiens) (UniProt P30968); test: Human gonadotropin-releasing hormone receptor (GnRHR) small molecule agonists, calcium flux assay in GnRHR-HEK293 cells (AID 1920063); also: nearly all actives have a fitted effect of over 35% in size
Chain of Gonadotropin-releasing hormone receptor (Homo sapiens) (P30968 whole entry, looked up): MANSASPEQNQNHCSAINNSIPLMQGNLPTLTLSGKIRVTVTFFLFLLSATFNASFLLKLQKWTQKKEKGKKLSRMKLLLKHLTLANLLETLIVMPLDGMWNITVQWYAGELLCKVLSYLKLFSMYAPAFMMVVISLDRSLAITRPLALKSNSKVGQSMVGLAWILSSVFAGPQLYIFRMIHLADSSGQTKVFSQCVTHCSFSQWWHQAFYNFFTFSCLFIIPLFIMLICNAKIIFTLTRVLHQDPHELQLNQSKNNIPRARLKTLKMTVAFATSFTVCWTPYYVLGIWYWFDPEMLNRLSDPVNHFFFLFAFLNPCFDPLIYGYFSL
How it was run: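 HEK293 cells stably expressing human GnRHR were plated 18 h at 37 °C, loaded with calcium dye 1 h at 37 °C, then given compound in agonist mode; fluorescence (Ex/Em 480/540) read kinetically for 3 min at 1 s intervals.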

[4] = molecular target: KiSS-1 receptor (Homo sapiens) (UniProt Q969F8); test: Human kisspeptin (KISS1R) small molecule agonists, calcium flux assay in KISS1R-HEK293 cells (AID 1920064; active = well fitted curve in the direction sought with a large enough effect in the repeat runs; an effect the other way counts as inactive or inconclusive)
Chain of KiSS-1 receptor (Homo sapiens) (Q969F8 whole entry, looked up): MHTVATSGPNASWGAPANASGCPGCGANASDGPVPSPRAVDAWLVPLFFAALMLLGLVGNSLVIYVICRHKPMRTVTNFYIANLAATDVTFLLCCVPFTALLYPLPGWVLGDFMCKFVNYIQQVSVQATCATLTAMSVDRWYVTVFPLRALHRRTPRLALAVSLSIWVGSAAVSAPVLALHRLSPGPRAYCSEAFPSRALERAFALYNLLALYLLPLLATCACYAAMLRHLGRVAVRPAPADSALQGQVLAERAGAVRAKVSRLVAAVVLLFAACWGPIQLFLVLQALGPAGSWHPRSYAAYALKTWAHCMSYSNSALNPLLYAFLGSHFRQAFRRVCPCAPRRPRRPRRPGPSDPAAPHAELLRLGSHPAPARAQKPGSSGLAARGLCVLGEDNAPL
How it was run: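 HEK293 cells stably expressing human KISS1R were plated 18 h at 37 °C, loaded with calcium dye for 1 h at 37 °C, then given compound by pin tool. Fluorescence (Ex/Em 480/540) was read kinetically for 3 min.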

[5] = G protein-coupled receptor (GPCR) small molecule agonists, calcium flux assay: HEK293 wild type cell line counter screen (AID 1920065)
How it was run: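 Cells were plated and cultured 18 h at 37 C/5% CO2, then loaded with calcium dye for 1 h at 37 C. Compounds in DMSO were pin-transferred in agonist mode, and fluorescence (Ex/Em 480/540) was read kinetically for 3 min at 1 s intervals.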

[6] = p53 small molecule agonists, cell-based qHTS assay with human liver microsomes: qHTS cell viability counter screen (AID 1963579); also: nearly all actives have a fitted effect of over 45% in size
How it was run: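 Metabolic activation used human liver microsomes and NADPH, both 0.5 mg/mL final, over 16 hours at 37 C on p53RE-bla cells (4,000/well). Cytotoxicity measured by CellTiter-Glo luminescence, 30 min at room temperature.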

[7] = p53 small molecule agonists, cell-based qHTS assay with rat liver microsomes: qHTS cell viability counter screen (AID 1963580); also: nearly all actives have a fitted effect of over 45% in size
How it was run: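 p53RE-bla HCT-116 cells (4,000/well) rested 5 h at 37 C, then given Tox21 compounds in DMSO with rat liver microsomes (0.5 mg/mL final) plus NADPH (0.5 mg/mL final) for 16 h at 37 C. Viability read by CellTiter-Glo luminescence after 30 min at room temperature.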

[8] = molecular target: 5-hydroxytryptamine receptor 2A (Homo sapiens) (UniProt P28223); test: 5-hydroxytryptamine receptor 2A (HTR2A) small molecule antagonists, cell-based qHTS assay (AID 1963586); also: nearly all actives have a fitted effect of over 45% in size
Chain of 5-hydroxytryptamine receptor 2A (Homo sapiens) (P28223 whole entry, looked up): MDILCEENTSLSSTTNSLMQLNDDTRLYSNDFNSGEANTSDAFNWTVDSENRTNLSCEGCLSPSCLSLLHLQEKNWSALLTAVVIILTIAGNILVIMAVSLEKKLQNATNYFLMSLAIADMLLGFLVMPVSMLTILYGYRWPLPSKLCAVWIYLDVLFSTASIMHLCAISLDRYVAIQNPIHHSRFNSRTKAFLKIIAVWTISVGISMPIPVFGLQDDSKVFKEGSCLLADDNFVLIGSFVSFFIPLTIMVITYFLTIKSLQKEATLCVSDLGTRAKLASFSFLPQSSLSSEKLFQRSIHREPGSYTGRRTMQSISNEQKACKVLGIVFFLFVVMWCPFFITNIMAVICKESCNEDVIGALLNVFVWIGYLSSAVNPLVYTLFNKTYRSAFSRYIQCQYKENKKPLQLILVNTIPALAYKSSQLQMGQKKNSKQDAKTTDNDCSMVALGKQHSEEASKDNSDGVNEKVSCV
How it was run: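 Antagonist-mode intracellular calcium assay: DOI (4 nM) added after 5 min compound pre-incubation at room temperature to dye-loaded HTR2A-CHO cells. Fluorescence followed for 3 min, sampled every second.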

[9] = molecular target: 5-hydroxytryptamine receptor 2A (Homo sapiens) (UniProt P28223); test: 5-hydroxytryptamine receptor 2A (HTR2A) small molecule agonists, cell-based qHTS assay (AID 1963587); also: nearly all actives have a fitted effect of over 30% in size
How it was run: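 HTR2A-CHO cells, plated 18 h at 37 C/5% CO2, dye-loaded 1 h at 37 C; compounds in DMSO added by pin tool (agonist mode). Intracellular calcium flux read as kinetic fluorescence on FDSS over 2 min at 1 s intervals.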

[10] = molecular target: Muscarinic acetylcholine receptor M1 (Homo sapiens) (UniProt P11229); test: Cholinergic receptor muscarinic 1 (CHRM1) small molecule antagonists, cell-based qHTS assay (AID 1963588); also: nearly all actives have a fitted effect of over 40% in size; also: potency is read from the fitted curve at half-maximal effect
Chain of Muscarinic acetylcholine receptor M1 (Homo sapiens) (P11229 whole entry, looked up): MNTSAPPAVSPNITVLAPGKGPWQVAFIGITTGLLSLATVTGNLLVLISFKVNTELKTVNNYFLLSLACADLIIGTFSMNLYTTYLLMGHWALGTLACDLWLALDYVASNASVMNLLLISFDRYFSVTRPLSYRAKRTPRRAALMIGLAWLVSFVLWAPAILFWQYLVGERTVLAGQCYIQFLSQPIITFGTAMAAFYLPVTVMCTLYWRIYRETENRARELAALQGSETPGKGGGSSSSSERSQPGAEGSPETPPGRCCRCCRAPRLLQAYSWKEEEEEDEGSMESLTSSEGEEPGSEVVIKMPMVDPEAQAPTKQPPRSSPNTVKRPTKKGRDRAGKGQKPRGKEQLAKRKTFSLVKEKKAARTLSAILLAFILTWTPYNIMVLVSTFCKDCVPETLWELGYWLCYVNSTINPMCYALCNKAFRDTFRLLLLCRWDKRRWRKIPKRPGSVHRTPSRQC
How it was run: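 CHRM1-CHO calcium-flux assay, antagonist mode. Cells were seeded 18 h, dye-loaded 1 h at 37 C and given compound for 5 min at RT, then acetylcholine was added at 50nM. FDSS fluorescence was read 3 min; 15 concentrations, three runs.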

[11] = molecular target: Muscarinic acetylcholine receptor M1 (Homo sapiens) (UniProt P11229); test: Cholinergic receptor muscarinic 1 (CHRM1) small molecule agonists, cell-based qHTS assay (AID 1963589); also: nearly all actives have a fitted effect of over 35% in size
How it was run: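 CHO cells stably expressing human CHRM1, seeded 18 h at 37 C/5% CO2, dye-loaded 1 h at 37 C, then given compound in agonist mode; intracellular calcium fluorescence read kinetically at 1 s intervals. Fifteen concentrations, three independent runs.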

[12] = cAMP Responsive Elements (CRE) small molecule agonists, cell-based qHTS assay (AID 1963590)
How it was run: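 CRE-bla HEK 293T cells in DMEM with 10% dialyzed FBS, NEAA, pyruvate and 25 mM HEPES were plated 18 h at 37 C/5% CO2, then exposed to compounds in DMSO for 3 h before LiveBLAzer B/G FRET substrate addition.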

[13] = cAMP Responsive Elements (CRE) small molecule antagonists, cell-based qHTS assay (AID 1963591; active = well fitted inhibition curve with a large enough effect in the signal ratio in the repeat runs, not every such curve was filed as active; the % refers to the signal ratio)
How it was run: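 CRE-bla HEK293T cells were plated 18 h at 37 °C/5% CO2, pinned with compound in DMSO, then stimulated with NKH477 at 0.25 uM final for 3 h. LiveBLAzer B/G FRET substrate was added and plates incubated 2 h at room temperature.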

[14] = molecular target: Beta-2 adrenergic receptor (Homo sapiens) (UniProt P07550); test: Adrenergic beta2 receptor (ADRB2) small molecule antagonists, cell-based qHTS assay (AID 1963592); also: series mostly up to about 92 µM; nearly all actives have a fitted effect of over 50% in size
Chain of Beta-2 adrenergic receptor (Homo sapiens) (P07550 whole entry, looked up): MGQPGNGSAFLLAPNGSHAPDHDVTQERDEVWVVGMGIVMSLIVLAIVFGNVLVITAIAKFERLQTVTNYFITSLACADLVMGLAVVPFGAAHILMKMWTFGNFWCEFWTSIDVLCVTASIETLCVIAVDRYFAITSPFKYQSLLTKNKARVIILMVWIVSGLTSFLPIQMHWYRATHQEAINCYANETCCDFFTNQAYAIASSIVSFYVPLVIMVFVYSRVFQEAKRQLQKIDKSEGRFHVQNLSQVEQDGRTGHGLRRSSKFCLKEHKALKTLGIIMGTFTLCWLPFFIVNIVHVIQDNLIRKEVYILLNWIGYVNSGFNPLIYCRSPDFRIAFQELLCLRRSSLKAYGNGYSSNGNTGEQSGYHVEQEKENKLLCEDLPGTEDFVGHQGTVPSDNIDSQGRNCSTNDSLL
How it was run: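 Cells (CHO, stable ADRB2 overexpression) incubated 18-20hr at 37C; compounds added from DMSO; agonist mix (1nM isoproterenol, 100uM IBMX, 25uM Ro-20-1724) added; 0.5hr RT; d2-cAMP and anti-cAMP-cryptate added; 1hr RT; 665/615 nm read.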

[15] = molecular target: D(2) dopamine receptor (Homo sapiens) (UniProt P14416); test: Dopamine D2 receptor (DRD2) small molecule agonists, cell-based qHTS assay (AID 1963594); also: nearly all actives have a fitted effect of over 35% in size
Chain of D(2) dopamine receptor (Homo sapiens) (P14416 whole entry, looked up): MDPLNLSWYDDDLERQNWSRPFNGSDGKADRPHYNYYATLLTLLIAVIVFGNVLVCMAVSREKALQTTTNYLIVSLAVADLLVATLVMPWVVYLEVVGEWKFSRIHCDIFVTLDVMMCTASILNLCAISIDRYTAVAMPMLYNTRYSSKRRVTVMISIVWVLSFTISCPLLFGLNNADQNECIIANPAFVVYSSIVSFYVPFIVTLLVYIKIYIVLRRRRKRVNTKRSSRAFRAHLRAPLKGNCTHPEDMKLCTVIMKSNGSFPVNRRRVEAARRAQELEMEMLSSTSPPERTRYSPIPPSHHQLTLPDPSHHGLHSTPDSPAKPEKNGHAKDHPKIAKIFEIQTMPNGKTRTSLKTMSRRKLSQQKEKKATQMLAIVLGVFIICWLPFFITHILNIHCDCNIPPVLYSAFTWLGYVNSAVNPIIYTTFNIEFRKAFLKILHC
How it was run: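 HEK293 cells stably expressing DRD2 were cultured 24 h at 37 C, then given Ro20-1724 (0.1 mM final) and compounds for 10 min at room temperature. NKH477 (200nM) was then added for 30 min. cAMP was read by HTRF.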

[16] = molecular target: D(2) dopamine receptor (Homo sapiens) (UniProt P14416); test: Dopamine D2 receptor (DRD2) small molecule antagonists, cell-based qHTS assay (AID 1963595; active = well fitted inhibition curve with a large enough effect in the signal ratio in the repeat runs, with a control signal flat; the % refers to the signal ratio)
How it was run: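 Human DRD2 antagonist qHTS measuring cAMP by HTRF. The cells are exposed to compound for 10 min, then to NKH477 (200 nM) and quinpirole (12 nM) for 30 min at RT, with Ro20-1724 (0.1 mM) present throughout.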

[17] = p53 small molecule agonists, cell-based qHTS assay: qHTS cell viability counter screen (AID 1963581); also: nearly all actives have a fitted effect of over 45% in size
How it was run: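 p53RE-bla HCT-116 cells were exposed to compounds for 16 h at 37 C; after the beta-lactamase FRET read in the same wells, CellTiter-Glo was added and luminescence (intracellular ATP) read after 30 min at room temperature.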

[18] = p53 small molecule agonists, cell-based qHTS assay (AID 1963582; active = well fitted activation curve with a large enough effect in the signal ratio in the repeat runs, not every such curve was filed as active; the % refers to the signal ratio)
How it was run: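 p53RE-bla beta-lactamase reporter cells rested 5 h at 37 C/5% CO2, then received compounds in DMSO by pin transfer and were incubated 16 h at 37 C. LiveBLAzer B/G FRET substrate was loaded for 2 h at room temperature before fluorescence reading.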

[19] = molecular target: Beta-2 adrenergic receptor (Homo sapiens) (UniProt P07550); test: Adrenergic beta2 receptor (ADRB2) small molecule agonists, cell-based qHTS assay (AID 1963593);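 also: CHO cells stably overexpressing human ADRB2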
How it was run: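 CHO cells stably over-expressing ADRB2 were plated overnight at 37C, then dosed with compounds plus a stimulation mix containing 100uM IBMX and 25uM Ro-20-1724 for 0.5hr at room temperature. cAMP was measured by HTRF competition, 1hr.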

Row | Structure (SMILES) | Potency [1] | Potency [2] | Potency [3] | Potency [4] | Potency [5] | Potency [6] | Potency [7] | Potency [8] | Potency [9] | Potency [10] | Potency [11] | Potency [12] | Potency [13] | Potency [14] | Potency [15] | Potency [16] | Potency [17] | Potency [18] | Potency [19]
1 | O=C(O)Cc1ccc(OCCNC[C@H](O)c2ccccc2)cc1 | inactive | 33.5 µM (active) | inactive | inactive | inactive | inactive | inactive | inactive | inactive | inactive | inactive | inactive | inactive | inactive | inactive | inactive | – | – | –
2 | O=S(=O)(O)c1ccc(Nc2nc(Nc3ccc(/C=C/c4ccc(Nc5nc(Nc6ccc(S(=O)(=O)O)cc6)nc(N(CCO)CCO)n5)cc4S(=O)(=O)O)c(S(=O)(=O)O)c3)nc(N(CCO)CCO)n2)cc1 | inactive | inactive | inactive | inactive | inactive | inactive | – | inactive | inactive | inactive | – | inactive | – | inactive | inactive | inactive | inactive | inactive | –
3 | C=Cc1ccc(C=C)cc1 | inactive | inactive | inactive | inactive | inactive | inactive | inactive | – | inactive | inactive | inactive | inactive | inactive | inactive | inactive | inactive | – | – | –
4 | CC(=O)OCC(CCn1cnc2cnc(N)nc21)COC(C)=O | inactive | inactive | inactive | inactive | inactive | inactive | inactive | – | – | – | – | inactive | inactive | inactive | inactive | inactive | – | – | inactive
5 | COc1ccc(COC=O)cc1 | inactive | inactive | inactive | inactive | inactive | inactive | inactive | inactive | inactive | inactive | inactive | inactive | inactive | inactive | inactive | inactive | – | – | –
6 | Cc1cc2nc(N)sc2cc1C | inactive | inactive | inactive | inactive | inactive | inactive | – | – | inactive | inactive | inactive | inactive | – | – | inactive | inactive | inactive | inactive | inactive
7 | O=C(Cl)c1cc(Cl)cc(Cl)c1 | inactive | inactive | inactive | inactive | inactive | inactive | – | inactive | inactive | inactive | inactive | inactive | – | inactive | inactive | inactive | inactive | inactive | inactive
8 | CN(C)c1ccc(N=NS(=O)(=O)O)cc1 | inactive | 25.6 µM (active) | inactive | inactive | inactive | inactive | inactive | inactive | – | inactive | inactive | – | – | – | inactive | – | – | – | –
9 | CC(=O)c1ccccc1[N+](=O)[O-] | inactive | inactive | inactive | inactive | inactive | inactive | inactive | inactive | inactive | inactive | – | inactive | – | inactive | inactive | inactive | – | – | –
10 | O=c1[nH][nH]c2ccccc12 | inactive | 62.3 µM (active) | inactive | inactive | inactive | inactive | inactive | – | inactive | – | inactive | – | – | inactive | inactive | inactive | – | – | inactive
11 | C=C1c2cccc(O)c2C(O)=C2C(=O)[C@]3(O)C(O)=C(C(N)=O)C(=O)[C@@H](N(C)C)[C@@H]3[C@@H](O)[C@H]12 | inactive | inactive | inactive | inactive | inactive | inactive | – | inactive | inactive | inactive | inactive | inactive | – | inactive | inactive | inactive | inactive | inactive | –
12 | CC(=O)Oc1cccc2c1C(=O)c1c(OC(C)=O)cc(C(=O)O)cc1C2=O | inactive | inactive | inactive | inactive | inactive | inactive | inactive | inactive | inactive | inactive | inactive | – | – | inactive | inactive | – | – | – | –
13 | CC(C)N(c1ccccc1)C(C)C | inactive | inactive | inactive | inactive | inactive | inactive | inactive | inactive | inactive | inactive | inactive | inactive | inactive | inactive | inactive | inactive | – | – | –
14 | Fc1ccccc1 | inactive | inactive | inactive | inactive | inactive | inactive | inactive | – | – | inactive | inactive | inactive | inactive | inactive | inactive | inactive | – | – | inactive
15 | CN1CCC(OC(c2ccccc2)c2ccccc2)CC1 | inactive | inactive | inactive | inactive | inactive | inactive | inactive | – | inactive | 0.0818 µM (active) | inactive | inactive | inactive | – | inactive | – | – | – | inactive
16 | BrCc1cccc(Oc2ccccc2)c1 | inactive | inactive | inactive | inactive | inactive | inactive | inactive | – | inactive | inactive | – | inactive | – | inactive | inactive | inactive | – | – | –
17 | Cc1ccc(OC(=O)CC(C)C)cc1 | inactive | inactive | inactive | inactive | inactive | inactive | inactive | inactive | inactive | inactive | inactive | inactive | – | inactive | inactive | inactive | – | – | –
